TEAD-YAP inh = TEAD-YAP interaction inhibition; inhibition, % at 9.12 µM; HEK-TIYL cells, TEAD-Gal4/YAP UAS-luciferase luminescence; hit rate 1.4% among 640,000; in the data active = inhibition above about 32%;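 note: 0% = median of test compound wells and 100% = reference inhibitor wells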
FBW7 activator = human FBW7 E3 ligase activation, primary screen; Q969H0; AlphaScreen FBW7–phospho-cyclin E peptide binding, activator screen; normalized activity (activation), % at 26.1 µM; hit rate 0.13% among 650,000; AID 1259310; in the data active = normalized activity above about 1.9%;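 note: purified mutant Fbw7 with reduced substrate affinity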
GPR151 activ = human GPR151 activation; Q8TDV0; PathHunter beta-arrestin GPR151 cells, luminescence; activation, % at 11.2 µM; hit rate 1% among 650,000; AID 1508602; in the data active = activation above about 4.9%;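 note: 0% = median of compound wells and 100% = cells with positive control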
MITF primary = inhibitors of human MITF. AlphaScreen MITF homodimerization, bead proximity signal. hit rate 0.91% among 650,000. inhibition, % at 2.6 µM. O75030; in the data active = inhibition above about 50%;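 note: 0% = vehicle wells with protein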
Target sequence (O75030 whole entry, looked up): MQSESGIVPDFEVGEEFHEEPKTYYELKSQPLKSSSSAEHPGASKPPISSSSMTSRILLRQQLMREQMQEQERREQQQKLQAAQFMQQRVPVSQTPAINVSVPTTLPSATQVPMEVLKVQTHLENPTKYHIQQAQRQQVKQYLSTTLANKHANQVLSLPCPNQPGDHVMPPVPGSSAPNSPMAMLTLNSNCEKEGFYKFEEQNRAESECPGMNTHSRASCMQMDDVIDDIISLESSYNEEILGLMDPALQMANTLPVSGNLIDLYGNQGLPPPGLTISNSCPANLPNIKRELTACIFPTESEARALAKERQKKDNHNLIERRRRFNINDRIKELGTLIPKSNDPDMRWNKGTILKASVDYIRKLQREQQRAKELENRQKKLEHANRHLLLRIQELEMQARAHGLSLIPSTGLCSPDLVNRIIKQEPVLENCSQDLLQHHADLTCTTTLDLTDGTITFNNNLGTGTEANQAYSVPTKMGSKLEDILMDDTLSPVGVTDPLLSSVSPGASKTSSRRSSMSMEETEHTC
* = called active by the depositor; ! = not confirmed by another sample. Most compounds without a hit are left out; they make up all but 3.4% or so of the library.

SMILES	TEAD-YAP inh	FBW7 activator	GPR151 activ	MITF primary
CC1(C)CC(=O)C=C(NCC2NCCc3ccccc32)C1 (stereo unspecified)	-4	0	4	-6
c1c2c(cc3sc(N4CCOCC4)nc13)OCCO2	69*	0	-6	15
Nc1ccc(C(=O)OCCCc2nc3cc4ccccc4cc3[nH]2)cc1	7	0	3	8
COc1ccc(/C=C2/C(=O)NC(=O)N(Cc3ccco3)C2=O)cc1C	5	1	1	59*
NC(=S)NNc1cccc2cccnc12	2	0	0	74*!
Cn1c(CSc2ncccn2)nnc1SCC(=O)N1CCc2ccccc21	-1	0	-1	9
CC[C@@H](Cn1nc(-c2cccs2)ccc1=O)NC(=O)Cn1nc(C)c2ccccc2c1=O	-5	0	0	-4
O=c1cc(-c2cccs2)oc2ccc(O)cc12	-12	-1	-3	7
CCc1ccccc1NC(=O)c1ccc(NCc2ccccc2OC)c([N+](=O)[O-])c1	43*	0	0	4
COc1ccc(-c2cn3cc(-c4ccc(F)cc4)nc3n2C)cc1	92*	0	0	2
COc1cc(/C=C2\SC(=S)N(Cc3ccco3)C2=O)ccc1OCC(=O)O	8	0	-1	3
NC(=O)c1cn(-c2ccccc2)nc1-c1ccc(Cl)cc1	1	0	-1	16
O=C(Nc1cccc(O)c1)c1cc(-c2ccc(Br)cc2)on1	74*	1	-6	7
COc1ccc(-c2cc3nccc(C4CCNCC4)n3n2)cc1	33*	1	1	10
Cc1ccc(S(=O)(=O)Nc2ccc3c(c2)N(C(=O)c2cccs2)CCC3)cc1	50*	0	0	24
CCC(CC)NC(=O)c1cccc(I)c1	34*	0	1	-7
COC(=O)C1=C(C)N(Cc2ccccc2)C(=O)C1(NC(=O)CC(C)C)C(F)(F)F (stereo unspecified)	-6	0	-1	0
Cc1cc(/C=C(\C#N)c2nc3ccccc3[nH]2)c(C)n1-c1ccc(F)cc1	71*	0	-1	-5
Cn1/c(=N/N=C/c2ccc(C(=O)O)cc2)sc2ccccc21	-49	0	-3	-6
COc1ccccc1NC(=O)C(=O)N/N=C/c1ccc2c(c1)OCO2	-2	0	0	-6
CC1=NN(c2ccccc2)C(=O)/C1=C/c1cccn1-c1ccccc1	-44	-1	-1	64*
O=C1CCCN1CCCNc1nc(N2CCN(c3ccccn3)CC2)nc2c1ncn2-c1ccccc1	56*	0	-1	-13
Fc1cc(-c2ccnc(Nc3ccc(-n4cnc(-c5ccc(Cl)cn5)n4)cc3)n2)cc(N2CCOCC2)c1	6	0	1	13
O=C(CCNc1c(N2CCCC2)c(=O)c1=O)Nc1ccc(F)c(Cl)c1	11	0	2	-1
COc1ccc2c(c1)CCC2C(=O)Nc1cc(Nc2ccccc2C(N)=O)ccn1 (stereo unspecified)	13	0	0	-2
SMILES	TEAD-YAP inh	FBW7 activator	GPR151 activ	MITF primary
CCOc1ccc(CN2CCN(Cc3cnc(N4CCOCC4)s3)CC2CCO)cc1 (stereo unspecified)	6	0	0	2
COc1cccc(CN(CCCN(C)C)C(=O)Nc2ccc(-c3cn[nH]c3)cc2)c1	1	0	-1	62*
CCOC(=O)c1[nH]c(C)c(/C(C)=N\Nc2ccc([N+](=O)[O-])cc2[N+](=O)[O-])c1C	-4	0	0	-1
O=C(CSc1nc2ccccc2s1)NNC(=O)NC1CCCCC1	2	0	-2	-4
C=CCNS(=O)(=O)c1cc(C(=O)Nc2ccc(Oc3ccccc3)cc2)ccc1F	67*	0	0	18
COc1ccc(C2=NN(C(=O)c3cccs3)C(c3ccccc3F)C2)cc1OC (stereo unspecified)	-3	0	0	-3
Cc1ccc(S(=O)(=O)N2N=C(c3ccccc3)CC2c2ccc(Br)cc2)cc1 (stereo unspecified)	-9	1	1	15
O=C(N/N=C/c1cc2c([nH]1)CCCC2)c1n[nH]c2c1CCC2	33*	0	-1	21
CCN1\C(=C/C=C(C)/C=C/c2sc3ccccc3[n+]2CC)Sc2ccccc21	66*	11*	2	-24
Cn1c(SCC(=O)NNC(=O)c2ccco2)nnc1-c1ccccc1F	0	0	0	1
COc1ccc(-c2cc(Nc3ccccc3)nc(N)n2)cn1	0	0	-2	1
O=c1c2c3c(sc2[nH]c(=S)n1-c1ccccc1)CCC3	0	2	1	11
Cn1c(SCc2nc3ccc([N+](=O)[O-])cc3[nH]2)nc2ccccc21	-11	0	2	-11
Cc1ccc(N2C(=O)/C(=C/c3ccc(Cl)cc3)C=C2c2ccccc2)c(C)c1	-6	0	1	22
CCC(=O)N1CCN(c2ccc(NC(C)=O)cc2Cl)CC1	-7	0	0	2
COc1ccccc1NS(=O)(=O)c1ccc2oc(=O)ccc2c1	10	0	0	5
COc1ccccc1C(=O)N/C(=C/c1ccccc1)C(=O)Nc1ccc(C(C)=O)cc1	3	1	-2	8
CCOC(=O)Cc1csc(NC(=O)CCCOc2ccc(C(C)(C)C)cc2)n1	-1	0	0	13
CC1=NN(c2ccccc2)C(=O)C1C(=O)c1ccc(Br)cc1 (stereo unspecified)	37*	0	-1	1
O=c1[nH]c(N2CCCCC2)nc2c1CCN(CC1CCC=CO1)C2 (stereo unspecified)	-4	0	0	-8
Oc1cccc2ccc(/C=C/c3ccc4c(c3)OCO4)nc12	80*	0	-5	6
OCCC1CCCCN1c1ccnc2c(-c3cc4ccccc4o3)cnn12 (stereo unspecified)	67*	0	0	-11
CCOc1ccccc1C(=O)Nc1cc(C)nn1-c1nc2ccccc2[nH]1	54*	0	2	-2
COc1ccccc1-c1cc(C(=O)Nc2cc(C)nn2-c2ccccc2)no1	34*	0	-1	4
O=S1(=O)Nc2c(ccc3cccnc23)-c2ccccc21	60*	0	4	88*
SMILES	TEAD-YAP inh	FBW7 activator	GPR151 activ	MITF primary
O=C(Nc1ccc(-c2nc3ccccc3[nH]2)cc1)C(c1ccccc1)c1ccccc1	-3	0	-1	8
COc1ccc(C)cc1S(=O)(=O)N1CCC(C(=O)Nc2ccc3c(c2)OCO3)CC1	-2	0	1	-11
Cc1ccc2c(c1C)NC(C(=O)O)C1CC=CC21 (stereo unspecified)	-15	-1	-1	65*
COc1ccccc1N1CCN(CCCNC(=O)Nc2ccc(Br)cc2)CC1	3	2.9*	-1	-12
CN(C)c1ccc(C(CNS(C)(=O)=O)N2CCN(c3ccccc3)CC2)cc1 (stereo unspecified)	9	0	0	15
O=C(NCCOC12CC3CC(CC(C3)C1)C2)c1cc([N+](=O)[O-])ccc1Cl	33*	0	-1	7
O=C(CSc1nc2ccccc2[nH]1)Nc1ccc2nc(SCC(=O)Nc3ccc(F)cc3)sc2c1	31	0	1	6
O=[N+]([O-])c1cccc(C2Nc3ccc4ccccc4c3C3C=CCC32)c1 (stereo unspecified)	40*	0	0	3

Screening data: PubChem, The Scripps Research Institute Molecular Screening Center
